From PubChem BioAssay AID1159580 (chemical genetic matrix, 2015)
“And” between values parts separate entries of the source, which are not always exact repeats. Identical values can stand only once. About 2,000 (36%) of roughly 5,500 compounds were called active. Another 18% or so got no clear call; they are omitted. Rule as the data show it: active = normalized growth mostly below about 0.91 (no sharp cut-off); inconclusive = no clear call, values can overlap the other calls; inactive = mostly above about 0.92. This is one part of the list.

Experiment: chemical genetic growth profiling, strain panel (AID 1159580);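 also: tested at 20 µM; growth read once vehicle control cultures reached saturation at 30 °C; 1 = growth at the plate median or of vehicle wells; lower values mean less growth of the strain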
Settings: growth OD

Measured: normalized growth

C=C1CCC(C2CC(=O)OC2=O)C(=O)CCC2C1CC2(C)C (centres undefined)
inactive: S. cerevisiae deletion strains, locus YAL021C, strain ccr4, stronger effect = lower value 0.991 | S. cerevisiae deletion strains, locus YAL026C, strain drs2, stronger effect = lower value 1 | S. cerevisiae deletion strains, locus YAL030W, strain snc1, stronger effect = lower value 1.01 | S. cerevisiae deletion strains, locus YBL061C, strain skt5, stronger effect = lower value 1 | S. cerevisiae deletion strains, locus YBR009C, strain hhf1, stronger effect = lower value 1 | S. cerevisiae deletion strains, locus YBR021W, strain FUR4, stronger effect = lower value 1 | S. cerevisiae deletion strains, locus YBR023C, strain chs3, stronger effect = lower value 1 | S. cerevisiae deletion strains, locus YBR171W, strain sec66, stronger effect = lower value 1 | S. cerevisiae deletion strains, locus YBR229C, strain ROT2, stronger effect = lower value 1.01 | S. cerevisiae deletion strains, locus YBR231C, strain swc5, stronger effect = lower value 1 | S. cerevisiae deletion strains, locus YBR279W, strain paf1, stronger effect = lower value 1.01 | S. cerevisiae deletion strains, locus YCL011C, strain gbp2, stronger effect = lower value 1 | S. cerevisiae deletion strains, locus YCL016C, strain dcc1, stronger effect = lower value 0.993 | S. cerevisiae deletion strains, locus YCL029C, strain bik1, stronger effect = lower value 1.02 | S. cerevisiae deletion strains, locus YCL069W, strain vba3, stronger effect = lower value 1.02 | S. cerevisiae deletion strains, locus YCR088W, strain abp1, stronger effect = lower value 1.01 | S. cerevisiae deletion strains, locus YDL005C, strain med2, stronger effect = lower value 1.01 | S. cerevisiae deletion strains, locus YDL035C, strain GPR1, stronger effect = lower value 0.995 | S. cerevisiae deletion strains, locus YDL040C, strain nat1, stronger effect = lower value 1.01 | S. cerevisiae deletion strains, locus YDL074C, strain BRE1, stronger effect = lower value 1.03 | S. cerevisiae deletion strains, locus YDL101C, strain DUN1, stronger effect = lower value 1.02 | S. cerevisiae deletion strains, locus YDL134C, strain PPH21, stronger effect = lower value 1.04 | S. cerevisiae deletion strains, locus YDL185W, strain tfp1, stronger effect = lower value 1.02 | S. cerevisiae deletion strains, locus YDL192W, strain arf1, stronger effect = lower value 1.01 | S. cerevisiae deletion strains, locus YDR001C, strain nth1, stronger effect = lower value 1 | S. cerevisiae deletion strains, locus YDR069C, strain doa4, stronger effect = lower value 0.988 | S. cerevisiae deletion strains, locus YDR101C, strain arx1, stronger effect = lower value 0.972 | S. cerevisiae deletion strains, locus YDR137W, strain rgp1, stronger effect = lower value 1.01 | S. cerevisiae deletion strains, locus YDR159W, strain sac3, stronger effect = lower value 0.97 | S. cerevisiae deletion strains, locus YDR162C, strain NBP2, stronger effect = lower value 1 | S. cerevisiae deletion strains, locus YDR195W, strain ref2 0.986 | S. cerevisiae deletion strains, locus YDR297W, strain sur2, stronger effect = lower value 1 | S. cerevisiae deletion strains, locus YDR318W, strain mcm21, stronger effect = lower value 1 | S. cerevisiae deletion strains, locus YDR334W, strain swr1, stronger effect = lower value 1 | S. cerevisiae deletion strains, locus YDR335W, strain msn5, stronger effect = lower value 1.02 | S. cerevisiae deletion strains, locus YDR388W, stronger effect = lower value 1 | S. cerevisiae deletion strains, locus YDR392W, strain spt3, stronger effect = lower value 0.876 | S. cerevisiae deletion strains, locus YDR502C, strain sam2, stronger effect = lower value 1.03 | S. cerevisiae deletion strains, locus YEL003W, strain gim4, stronger effect = lower value 1.01 | S. cerevisiae deletion strains, locus YEL037C, strain rad23, stronger effect = lower value 1.01 | S. cerevisiae deletion strains, locus YEL061C, strain CIN8 (second series), stronger effect = lower value 1.01 | S. cerevisiae deletion strains, locus YER015W, strain faa2, stronger effect = lower value 1.02 | S. cerevisiae deletion strains, locus YER016W, strain bim1, stronger effect = lower value 1 | S. cerevisiae deletion strains, locus YER110C, stronger effect = lower value 1.01 | S. cerevisiae deletion strains, locus YER111C, strain swi4, stronger effect = lower value 1.01 | S. cerevisiae deletion strains, locus YER155C, strain BEM2 (second series), stronger effect = lower value 0.983 | S. cerevisiae deletion strains, locus YER155C, strain BEM2, stronger effect = lower value 1.01 | S. cerevisiae deletion strains, locus YER167W, strain BCK2, stronger effect = lower value 1 | S. cerevisiae deletion strains, locus YFR010W, strain ubp6, stronger effect = lower value 1.01 | S. cerevisiae deletion strains, locus YGL078C, strain dbp3, stronger effect = lower value 1.03 | S. cerevisiae deletion strains, locus YGL086W, strain mad1, stronger effect = lower value 1.01 | S. cerevisiae deletion strains, locus YGL167C, strain pmr1, stronger effect = lower value 1.01 | S. cerevisiae deletion strains, locus YGL173C, strain kem1, stronger effect = lower value 1 | S. cerevisiae deletion strains, locus YGL227W, strain vid30, stronger effect = lower value 1.01 | S. cerevisiae deletion strains, locus YGL240W, strain doc1, stronger effect = lower value 0.987 | S. cerevisiae deletion strains, locus YGL248W, strain PDE1, stronger effect = lower value 1.04 | S. cerevisiae deletion strains, locus YGL253W, strain hxk2, stronger effect = lower value 1.03 | S. cerevisiae deletion strains, locus YGR078C, strain PAC10, stronger effect = lower value 1.04 | S. cerevisiae deletion strains, locus YGR135W, strain pre9, stronger effect = lower value 1.05 | S. cerevisiae deletion strains, locus YGR252W, strain gcn5, stronger effect = lower value 1.09 | S. cerevisiae deletion strains, locus YHR013C, strain ard1, stronger effect = lower value 1.01 | S. cerevisiae deletion strains, locus YHR027C, strain rpn1, stronger effect = lower value 1 | S. cerevisiae deletion strains, locus YHR030C, strain SLT2, stronger effect = lower value 0.975 | S. cerevisiae deletion strains, locus YHR079C, strain IRE1 (second series), stronger effect = lower value 1.01 | S. cerevisiae deletion strains, locus YHR079C, strain IRE1, stronger effect = lower value 0.974 | S. cerevisiae deletion strains, locus YHR094C, strain hxt1, stronger effect = lower value 0.995 | S. cerevisiae deletion strains, locus YHR129C, strain ARP1, stronger effect = lower value 1.02 | S. cerevisiae deletion strains, locus YHR142W, strain chs7, stronger effect = lower value 1.04 | S. cerevisiae deletion strains, locus YHR200W, strain rpn10, stronger effect = lower value 1.03 | S. cerevisiae deletion strains, locus YIL066C, strain RNR3, stronger effect = lower value 1.01 | S. cerevisiae deletion strains, locus YIL073C, strain SPO22, stronger effect = lower value 1.02 | S. cerevisiae deletion strains, locus YIL125W, strain kgd1, stronger effect = lower value 0.98 | S. cerevisiae deletion strains, locus YIR030C, strain dcg1, stronger effect = lower value 1.01 | S. cerevisiae deletion strains, locus YJL092W, strain hpr5, stronger effect = lower value 1.02 | S. cerevisiae deletion strains, locus YJL095W, strain BCK1 (second series), stronger effect = lower value 1 | S. cerevisiae deletion strains, locus YJL095W, strain BCK1, stronger effect = lower value 1.06 and 0.979 | S. cerevisiae deletion strains, locus YJL115W, strain asf1, stronger effect = lower value 0.999 | S. cerevisiae deletion strains, locus YJL129C, strain trk1, stronger effect = lower value 0.989 | S. cerevisiae deletion strains, locus YJL134W, strain LCB3, stronger effect = lower value 0.997 | S. cerevisiae deletion strains, locus YJL154C, strain vps35, stronger effect = lower value 1.02 | S. cerevisiae deletion strains, locus YJL164C, strain tpk1, stronger effect = lower value 1 | S. cerevisiae deletion strains, locus YJL166W, strain qcr8, stronger effect = lower value 1 | S. cerevisiae deletion strains, locus YJL168C, strain set2, stronger effect = lower value 1.02 | S. cerevisiae deletion strains, locus YJL187C, strain SWE1 (second series), stronger effect = lower value 1.04 | S. cerevisiae deletion strains, locus YJR066W, strain TOR1, stronger effect = lower value 0.929 | S. cerevisiae deletion strains, locus YJR075W, strain HOC1, stronger effect = lower value 1.02 | S. cerevisiae deletion strains, locus YKL009W, strain mrt4, stronger effect = lower value 1 | S. cerevisiae deletion strains, locus YKL068W, stronger effect = lower value 1 | S. cerevisiae deletion strains, locus YKL085W, strain MDH1 (second series), stronger effect = lower value 1 | S. cerevisiae deletion strains, locus YKL085W, strain MDH1, stronger effect = lower value 1 | S. cerevisiae deletion strains, locus YKL160W, strain elf1, stronger effect = lower value 1 | S. cerevisiae deletion strains, locus YKR001C, strain vps1, stronger effect = lower value 1 | S. cerevisiae deletion strains, locus YKR026C, strain gcn3, stronger effect = lower value 1.01 | S. cerevisiae deletion strains, locus YKR091W, strain srl3, stronger effect = lower value 1 | S. cerevisiae deletion strains, locus YLL001W, strain dnm1, stronger effect = lower value 1.01 | S. cerevisiae deletion strains, locus YLL026W, stronger effect = lower value 1 | S. cerevisiae deletion strains, locus YLL041C, strain sdh2, stronger effect = lower value 1.01 | S. cerevisiae deletion strains, locus YLR027C, strain aat2, stronger effect = lower value 1.02 | S. cerevisiae deletion strains, locus YLR039C, strain RIC1, stronger effect = lower value 1.04 | S. cerevisiae deletion strains, locus YLR058C, strain SHM2, stronger effect = lower value 1 | S. cerevisiae deletion strains, locus YLR102C, strain apc9, stronger effect = lower value 1.01 | S. cerevisiae deletion strains, locus YLR113W, strain HOG1, stronger effect = lower value 0.946 | S. cerevisiae deletion strains, locus YLR221C, strain rsa3, stronger effect = lower value 0.99 | S. cerevisiae deletion strains, locus YLR258W, strain gsy2, stronger effect = lower value 1.03 | S. cerevisiae deletion strains, locus YLR262C, strain YPT6 (second series), stronger effect = lower value 0.993 | S. cerevisiae deletion strains, locus YLR268W, strain sec22, stronger effect = lower value 0.975 | S. cerevisiae deletion strains, locus YLR320W, strain mms22, stronger effect = lower value 0.999 | S. cerevisiae deletion strains, locus YLR330W, strain CHS5, stronger effect = lower value 1.01 | S. cerevisiae deletion strains, locus YLR342W, strain FKS1, stronger effect = lower value 1 | S. cerevisiae deletion strains, locus YLR357W, strain rsc2, stronger effect = lower value 1.03 | S. cerevisiae deletion strains, locus YLR370C, strain arc18, stronger effect = lower value 1.01 | S. cerevisiae deletion strains, locus YLR371W, strain rom2, stronger effect = lower value 0.997 | S. cerevisiae deletion strains, locus YLR384C, strain iki3, stronger effect = lower value 1.01 | S. cerevisiae deletion strains, locus YLR418C, strain cdc73, stronger effect = lower value 1.09 | S. cerevisiae deletion strains, locus YML016C, strain PPZ1, stronger effect = lower value 1.01 | S. cerevisiae deletion strains, locus YML032C, strain rad52, stronger effect = lower value 0.999 | S. cerevisiae deletion strains, locus YML120C, strain ndi1, stronger effect = lower value 1 | S. cerevisiae deletion strains, locus YML124C, strain tub3, stronger effect = lower value 1 | S. cerevisiae deletion strains, locus YMR058W, strain fet3, stronger effect = lower value 1.02 | S. cerevisiae deletion strains, locus YMR078C, strain ctf18, stronger effect = lower value 1 | S. cerevisiae deletion strains, locus YMR125W, strain sto1, stronger effect = lower value 1 | S. cerevisiae deletion strains, locus YMR129W, stronger effect = lower value 1.01 | S. cerevisiae deletion strains, locus YMR205C, strain PFK2, stronger effect = lower value 0.98 | S. cerevisiae deletion strains, locus YMR223W, strain ubp8, stronger effect = lower value 1.01 | S. cerevisiae deletion strains, locus YMR231W, strain pep5, stronger effect = lower value 0.991 | S. cerevisiae deletion strains, locus YMR263W, strain SAP30, stronger effect = lower value 1.01 | S. cerevisiae deletion strains, locus YMR307W, strain GAS1, stronger effect = lower value 1.06 | S. cerevisiae deletion strains, locus YNL067W, strain RPL9B, stronger effect = lower value 1.02 | S. cerevisiae deletion strains, locus YNL071W, strain lat1, stronger effect = lower value 1.01 | S. cerevisiae deletion strains, locus YNL153C, strain GIM3, stronger effect = lower value 1.03 | S. cerevisiae deletion strains, locus YNL183C, strain NPR1, stronger effect = lower value 0.937 | S. cerevisiae deletion strains, locus YNL209W, strain ssb2, stronger effect = lower value 1 | S. cerevisiae deletion strains, locus YNL233W, strain BNI4, stronger effect = lower value 1.04 | S. cerevisiae deletion strains, locus YNL248C, strain rpa49, stronger effect = lower value 0.928 | S. cerevisiae deletion strains, locus YNL250W, strain rad50, stronger effect = lower value 1.03 | S. cerevisiae deletion strains, locus YNL271C, strain bni1, stronger effect = lower value 1.01 | S. cerevisiae deletion strains, locus YNL298W, strain CLA4, stronger effect = lower value 0.993 | S. cerevisiae deletion strains, locus YNL307C, strain MCK1, stronger effect = lower value 1.01 | S. cerevisiae deletion strains, locus YNL322C, strain KRE1 (second series), stronger effect = lower value 0.989 | S. cerevisiae deletion strains, locus YNR049C, strain mso1, stronger effect = lower value 1.01 | S. cerevisiae deletion strains, locus YNR052C, strain pop2, stronger effect = lower value 1.01 | S. cerevisiae deletion strains, locus YOL012C, strain htz1 0.988 | S. cerevisiae deletion strains, locus YOL147C, strain pex11, stronger effect = lower value 1 | S. cerevisiae deletion strains, locus YOR001W, strain rrp6, stronger effect = lower value 0.976 | S. cerevisiae deletion strains, locus YOR061W, strain CKA2, stronger effect = lower value 0.991 | S. cerevisiae deletion strains, locus YOR069W, strain VPS5, stronger effect = lower value 1.01 | S. cerevisiae deletion strains, locus YOR070C, strain gyp1, stronger effect = lower value 1.02 | S. cerevisiae deletion strains, locus YOR080W, strain dia2, stronger effect = lower value 0.993 | S. cerevisiae deletion strains, locus YOR083W, strain WHI5, stronger effect = lower value 0.997 | S. cerevisiae deletion strains, locus YOR106W, strain vam3, stronger effect = lower value 1.02 | S. cerevisiae deletion strains, locus YOR136W, strain idh2, stronger effect = lower value 1.01 | S. cerevisiae deletion strains, locus YOR144C, strain elg1, stronger effect = lower value 0.996 | S. cerevisiae deletion strains, locus YOR184W, strain ser1, stronger effect = lower value 0.98 | S. cerevisiae deletion strains, locus YOR231W, strain MKK1, stronger effect = lower value 0.964 | S. cerevisiae deletion strains, locus YOR265W, strain rbl2, stronger effect = lower value 0.995 | S. cerevisiae deletion strains, locus YOR270C, strain vph1, stronger effect = lower value 1.01 | S. cerevisiae deletion strains, locus YOR290C, strain snf2, stronger effect = lower value 0.952 | S. cerevisiae deletion strains, locus YOR316C, strain cot1, stronger effect = lower value 1.02 | S. cerevisiae deletion strains, locus YPL051W, strain arl3, stronger effect = lower value 1 | S. cerevisiae deletion strains, locus YPL078C, strain atp4, stronger effect = lower value 1 | S. cerevisiae deletion strains, locus YPL106C, strain sse1, stronger effect = lower value 1 | S. cerevisiae deletion strains, locus YPL240C, strain hsp82, stronger effect = lower value 1 | S. cerevisiae deletion strains, locus YPL256C, strain CLN2, stronger effect = lower value 0.962 | S. cerevisiae deletion strains, locus YPR119W, strain clb2, stronger effect = lower value 1 | S. cerevisiae deletion strains, locus YPR141C, strain kar3, stronger effect = lower value 1 | S. cerevisiae deletion strains, locus YPR163C, strain tif3, stronger effect = lower value 1 | S. cerevisiae deletion strains, locus YPR167C, strain met16, stronger effect = lower value 1 | S. cerevisiae deletion strains, strain wtn01, stronger effect = lower value 0.997 | S. cerevisiae strains, strain wild type, stronger effect = lower value 0.999
